Hits are enriched below; roughly 27% of the tested compounds scored in any of these assays.
CYP2C19 inhib = inhibitors of human CYP2C19; P33261; CYP2C19 Supersomes, luciferin-H EGE luminescence, 30 min; inhibition, % at 5 µM; 21% of 96,000 active; AID 778;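 active means CYP2C19 inhibition above a set limit at 5 µM in the primary screen, cut at about 50% in these data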;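 further: plate controls were negative control wells for no effect and 2.5 mM tranylcypromine positive control for full effect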
Target sequence (P33261 whole entry, looked up): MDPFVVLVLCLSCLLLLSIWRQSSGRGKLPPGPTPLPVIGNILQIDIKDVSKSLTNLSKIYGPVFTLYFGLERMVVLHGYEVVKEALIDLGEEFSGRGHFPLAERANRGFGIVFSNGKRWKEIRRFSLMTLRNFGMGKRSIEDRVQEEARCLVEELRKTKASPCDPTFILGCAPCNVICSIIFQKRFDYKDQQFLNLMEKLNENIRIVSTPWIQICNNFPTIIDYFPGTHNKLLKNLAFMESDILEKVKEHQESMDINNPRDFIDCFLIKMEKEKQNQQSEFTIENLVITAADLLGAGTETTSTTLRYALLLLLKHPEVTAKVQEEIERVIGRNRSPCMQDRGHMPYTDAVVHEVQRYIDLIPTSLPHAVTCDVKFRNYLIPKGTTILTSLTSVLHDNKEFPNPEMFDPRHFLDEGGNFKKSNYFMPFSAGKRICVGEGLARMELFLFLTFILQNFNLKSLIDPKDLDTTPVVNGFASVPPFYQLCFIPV
CYP2C19 act = cytochrome P450 2C19 (human) activation | P33261 | AID 1025 | 96,000 tested, under 10 active | recombinant CYP2C19, luciferin-H EGE luminescence; active compounds read high; 0 = fully inhibited enzyme, 1 = untreated enzyme | activation factor at 5 µM;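 active means activation factor of at least 2 at 5 µM in the primary screen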;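 further: 0 = wells with 2.5 mM tranylcypromine and 1 = vehicle-only wells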
Cav32 inh = human Cav3.2 channel inhibition, primary screen; AID 449739; 4% of 100,000 active; Cav3.2-expressing cells, Fluo-4 calcium fluorescence FDSS; active compounds read low; B-score at 10 µM;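 active means single-dose well whose peak fluorescence ratio is a statistical outlier from its plate by either plate-standardised score or position-corrected B-score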
CYP2C9 inhib = inhibitors of human CYP2C9; inhibition, % at 5 µM; CYP2C9 Supersomes, luciferin-H conversion, luminescence; 20% of 96,000 active;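 active means blocking of liver enzyme CYP2C9 beyond about 50% at 5 µM, limit read from the data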
CYP2C9 activ = increases human cytochrome P450 2C9 activity; recombinant CYP2C9, luciferin-H conversion, luminescence; active compounds read high; factor 1 = untreated enzyme, 0 = blocked; activation factor at 5 µM; 1.4% of 96,000 active;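 active means activation factor of 2 or more for CYP2C9 at a 5 µM dose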;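 further: 0 = sulfaphenazole-blocked wells and 1 = vehicle-only wells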
* hit, by the source's call; . = not tested or not shown.

SMILES	CYP2C19 inhib	CYP2C19 act	Cav32 inh	CYP2C9 inhib	CYP2C9 activ
CC(C)CC(=O)Nc1ccccc1N1CCOCC1	14	0.9	1.1	4	1
CCO[C@@H]1OC(C(=O)NC2CC2)=C[C@H](c2ccc(Br)cc2)[C@H]1CCCO	.	.	0.64	.	.
Cc1cccc(N2CCN(C(=O)C3CCCN(S(=O)(=O)c4cnc[nH]4)C3)CC2C)c1 (stereo unspecified)	.	.	-0.015	.	.
CCN(CC)CCNC(=O)c1ccccn1	6	0.9	-0.12	4	1
CCCc1nc(SCc2ccc(Cl)cc2Cl)n[nH]1	84*	0.2	-2	27	0.7
CCN(CC)CCOC(=O)c1cccc(Br)c1	-2	1	0.99	-11	1.1
O=C(NC1CCCC1)c1cc(-c2cccs2)on1	35	0.7	.	-28	1.3
CCOC(=O)CCCCC(=O)NC(CO)C(=O)NC (stereo unspecified)	-16	1.2	-0.084	-20	1.2
CC(C)c1ccc(SCc2noc(C(=O)NCC3CCCO3)c2C(=O)O)cc1 (stereo unspecified)	21	0.8	0.035	61*	0.4
O=C(CSc1nnc(-c2ccco2)n1Cc1ccco1)Nc1ccccc1	19	0.8	-0.55	64*	0.4
O=C(CN1CCN(c2ccccn2)CC1)NC(=O)NC1CCCCC1	10	0.9	0.27	44	0.6
Cc1cc(C)n(C(=O)c2ccc(NC(=O)C3CC3)cc2)n1	2	1	-0.47	-122	2.2*
COC(=O)c1cc(NC(=O)CN(c2ccc(OC)cc2)S(=O)(=O)c2ccc(F)cc2)ccc1Cl	.	.	-1.7	.	.
COCCNC(=O)c1onc(CSc2cc(C)cc(C)c2)c1C(=O)NCCOC	.	.	-0.56	.	.
Cc1ccc(CCN2CC(C(=O)NCCCOC(C)C)CC2=O)cc1 (stereo unspecified)	-6	1.1	-0.48	2	1
COc1c(S(=O)(=O)NCCN2CCOCC2)ccc(Cl)c1Cl	80*	0.2	1.1	-83	1.8
Clc1cccc(Cc2nn[nH]n2)c1	.	.	-0.018	.	.
Cc1scc(C(=O)N2CCN(S(C)(=O)=O)CC2)c1-c1ccccc1	97*	0	0.12	34	0.7
CCOC(=O)N1CCN(S(=O)(=O)/C=C/c2ccccc2)CC1	85*	0.1	0.086	-14	1.1
CCCCNC(=O)Nc1ccnn1C1CCCCC1	57*	0.4	-0.093	15	0.8
Cc1ccc(OCCOCCn2ccnc2)c(Br)c1	99*	0	0.73	87*	0.1
C=CCN(CC=C)S(=O)(=O)c1ccc2nc(NC(=O)C(C)C)sc2c1	81*	0.2	-3.3	93*	0.1
CCOC(=O)CCNC(=O)c1ccccc1Br	20	0.8	2.9	3	1
COc1cc(N)ccc1Cc1ccc(N)cc1OC	78*	0.2	-0.12	-41	1.4
CC(=O)Nc1cc(C(=O)N2CCCC2)ccc1S(=O)(=O)c1ccc(Cl)cc1	-3	1	0.21	6	0.9
SMILES	CYP2C19 inhib	CYP2C19 act	Cav32 inh	CYP2C9 inhib	CYP2C9 activ
Cc1nn(CCC(=O)NNC(=S)Nc2ccc(Cl)cc2)c(C)c1[N+](=O)[O-]	.	.	-1.2	.	.
C/C(=N\N=C(/N)SC1CC(=O)N(c2cccc(Cl)c2)C1=O)c1cccs1 (stereo unspecified)	-5	1	.	61*	0.4
COc1ccccc1N1CCN(C(=O)C2c3ccccc3Oc3ccccc32)CC1	98*	0	-5.8*	100*	0
CC(=O)c1ccc2c(c1)C1C=CCC1C(c1ccncc1)N2 (stereo unspecified)	92*	0.1	0.9	90*	0.1
CNC(=O)C1CC(=O)N/C(=N/N=C(\C)c2cccs2)S1 (stereo unspecified)	7	0.9	0.066	18	0.8
COc1ccc(S(=O)(=O)C(C#N)c2nc3ccccc3nc2N2CCC(C)CC2)cc1 (stereo unspecified)	-3	1	-0.33	-8	1.1
CCCn1c(N2CCN(Cc3cccc(C)c3)CC2)nc2c1c(=O)[nH]c(=O)n2C	90*	0.1	1.1	-3	1
CCCn1nnc(NC(=O)c2ccc(-c3cccc(Cl)c3)o2)n1	18	0.8	-5*	18	0.8
CCOC(=O)C1CCN(S(=O)(=O)c2cccc(-c3csc(C)n3)c2)CC1	40	0.6	-0.93	46	0.5
COc1ccccc1Nc1nc(-c2sc(NC(=O)c3cccc(Cl)c3)nc2C)cs1	28	0.7	-0.15	49	0.5
C=CCc1ccc(OCCOc2ccc(/C=N/n3cnnc3)cc2OCC)c(OC)c1	61*	0.4	0.56	44	0.6

Assay outcomes as filed in PubChem.
